Measurements taken from PubChem BioAssay AID454 (Sanford-Burnham Center for Chemical Genomics, 2006).
The whole screen tested about 10,000 compounds, of which about 25 (0.2%) were called active.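 How the source made its calls: active means compound among top-ranked inhibitors of TNF-induced VCAM-1 adhesion protein staining, with the hit upheld by image or statistical review; inactive means the rest, including hits rejected on review.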 This excerpt belongs to a sample that is enriched for actives.

assay: suppression of endothelial VCAM-1 upregulation – cell-based, plate reader, pooled HUVEC, TNFa stimulus (AID 454); conditions: HUVEC TNFa-induced VCAM-1 surface immunofluorescence; stronger effect = higher value,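 compound tested at 5 µM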

For `Cc1ccc(O)c(-c2cc(C(=O)Nc3ccc(S(=O)(=O)N4CC(C)OC(C)C4)cc3)[nH]n2)c1` (stereo unspecified), which inhibition is on record?
Its inhibition is “inactive”.

For `COC(=O)CC1SCCNC1=O` (stereo unspecified), which inhibition is on record?
The inhibition was “inactive”.

Which inhibition does the source give for `C[C@]12CC[C@H]3[C@@H](CCC4=CC(=O)CC[C@@]43C)[C@@H]1CC[C@@H]2C(=O)CO` here?
The inhibition was “inactive”.

Which inhibition does the source give for `CC(=O)OCC(=O)[C@H]1CC[C@H]2[C@@H]3CCC4=CC(=O)CC[C@]4(C)[C@H]3CC[C@]12C` here?
The inhibition was “inactive”.

Which inhibition does the source give for `CCOC(=O)C1CCN(c2c(NC3CCCc4ccccc43)c(=O)c2=O)CC1` (stereo unspecified) here?
Its inhibition is “inactive”.

For `CCOCCn1c(CN2CCC(Cc3ccccc3)CC2)nc2c1c(=O)n(C)c(=O)n2C`, which inhibition is on record?
Its inhibition is “inactive”.

For `COc1ccccc1Nc1nc(N)nc(CN2CCN(c3ccccc3F)CC2)n1`, which inhibition is on record?
Its inhibition is “inactive”.

With `CO[C@H]1C[C@@H]2CC[C@@H](C)[C@@](O)(O2)C(=O)C(=O)N2CCCC[C@H]2C(=O)O[C@H]([C@H](C)C[C@@H]2CC[C@@H](O)[C@H](OC)C2)CC(=O)[C@H](C)C=C(C)[C@@H](O)[C@@H](OC)C(=O)[C@H](C)C[C@H](C)C=CC=CC=C1C` as the compound, how does the inhibition read?
The inhibition was 88.8% (active).

Which inhibition does the source give for `CS(=O)(=O)N1CCc2cc(C(=O)N3CCCCC3)ccc21` here?
The inhibition was “inactive”.

For `Oc1c(C(c2ccccc2)N2CCc3ccccc3C2)sc2ncnn12` (stereo unspecified), which inhibition is on record?
The inhibition was “inactive”.

For `CCC(C)NC(=O)CC1Oc2ccc(C)cc2NC1=O` (stereo unspecified), which inhibition is on record?
The inhibition was “inactive”.

With `Cc1ccc(C)c2[nH]c(=O)c(CCNC(=O)c3ccc(S(=O)(=O)N(C)C)cc3)cc12` as the compound, how does the inhibition read?
Its inhibition is “inactive”.

With `c1cc2c(cc1Nc1nc(-c3ccc4c(c3)OCO4)cs1)OCCO2` as the compound, how does the inhibition read?
Its inhibition is “inactive”.

With `CCC(=O)N[C@@H]1CC(C(C)(C)NC(=O)CC)CC=C1C` (stereo partly specified) as the compound, how does the inhibition read?
Its inhibition is “inactive”.

With `CC1=CCC2C(=O)N(c3nc(C)cc(C)n3)C(=O)C2C1` (stereo unspecified) as the compound, how does the inhibition read?
Its inhibition is “inactive”.

For `CCCCc1c(O)nc(N2CCN(Cc3ccccc3)CC2)[nH]c1=O`, which inhibition is on record?
The inhibition was “inactive”.

With `COc1ccc(Cc2nc(-c3ccc(NC(=O)c4cccnc4)cc3)no2)cc1` as the compound, how does the inhibition read?
Its inhibition is “inactive”.

With `CSc1ccccc1NC(=O)CN(c1ccccc1)S(=O)(=O)N(C)C` as the compound, how does the inhibition read?
The inhibition was “inactive”.

For `Cc1nnc(SCC(=O)N2c3ccccc3CC2C)s1` (stereo unspecified), which inhibition is on record?
The inhibition was “inactive”.

With `CN(c1ccc(OCc2nnc(-c3ccccc3)o2)cc1)S(=O)(=O)c1ccccc1` as the compound, how does the inhibition read?
The inhibition was “inactive”.

For `N/C(Cn1nnc(-c2ccccc2)n1)=N\O`, which inhibition is on record?
Its inhibition is “inactive”.
